Compound activity (PubChem BioAssay)
In the library only some 6.3% were active in any assay of this set; here they are far more common.
HepG2 viability: qHTS for Inhibitors of TGF-b: Cytotox Counterscreen | HepG2 CAGA-GFP viability, ATP luminescence, 18 h | Potency, µM (doses to about 46.1 µM), inactives show top-dose activity change, negative = cytotoxicity, hits mostly cytotoxic | hit rate 0.76% among 410,000 | AID 588856, 2011
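HepG2 CAGA-GFP cells (1000/well, DMEM with 1% FBS) received compound, then TGF-beta at 500 pg/mL final, and were incubated 18 hours at 37 degrees C. Viability was read by CellTiter-Glo luminescence. Media-only wells were set as complete cell-killing and DMSO as no toxicity.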
VP16 counter: VP16 counterscreen qHTS for inhibitors of ROR gamma transcriptional activity; hit rate 3.5% among 310,000; Potency, µM (highest dose often 53.6 µM), for the others: at the top dose activity, negative = inhibition, most hits filed as inhibitors; Drosophila S2 Gal4-VP16 UAS-luciferase, luminescence, 20 h;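 note: Gal4-VP16 expression switched on by copper sulfate through the metallothionein promoter; % is set by controls: 0 for no effect and ±100 for the full control effect; nearly all actives have a fitted effect of over 50% in size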
TGFb inhibitor: qHTS for Inhibitors of TGF-b; HepG2 CAGA-GFP TGF-b/SMAD3 reporter, GFP fluorescence, 18 h; TGF-beta stimulated, 500 pg/mL final; hit rate 1.2% among 410,000; Potency, µM (highest dose often 46.1 µM), inactives show at the top dose activity, negative = inhibition, most hits filed as inhibitors; AID 588855, 2011; note: % is set by controls: 0 for no effect and ±100 for the full control effect; nearly all actives have a fitted effect of over 65% in size
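HEPG2 CAGA-GFP reporter cells (1000/well, DMEM with 1% FBS) received compounds, then recombinant TGF-beta at 500 pg/mL final for 18 hours at 37 degrees C. Per-cell GFP summed per well was normalised to unstimulated and stimulated DMSO controls before curve fitting.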
RORgamma inh: qHTS for inhibitors of ROR gamma transcriptional activity; Nuclear receptor ROR-gamma (Mus musculus), P51450; Potency, µM (top dose mostly 53.6 µM), without a hit: at the top dose activity change, negative = inhibition, hits mostly inhibitors; hit rate 5.4% among 310,000; Drosophila S2 Gal4-RORgamma UAS-luciferase reporter, 20 h; note: % is set by controls: 0 for no effect and ±100 for the full control effect; nearly all actives have a fitted effect of over 60% in size
Target sequence (P51450 whole entry, looked up, the tested form may be a part): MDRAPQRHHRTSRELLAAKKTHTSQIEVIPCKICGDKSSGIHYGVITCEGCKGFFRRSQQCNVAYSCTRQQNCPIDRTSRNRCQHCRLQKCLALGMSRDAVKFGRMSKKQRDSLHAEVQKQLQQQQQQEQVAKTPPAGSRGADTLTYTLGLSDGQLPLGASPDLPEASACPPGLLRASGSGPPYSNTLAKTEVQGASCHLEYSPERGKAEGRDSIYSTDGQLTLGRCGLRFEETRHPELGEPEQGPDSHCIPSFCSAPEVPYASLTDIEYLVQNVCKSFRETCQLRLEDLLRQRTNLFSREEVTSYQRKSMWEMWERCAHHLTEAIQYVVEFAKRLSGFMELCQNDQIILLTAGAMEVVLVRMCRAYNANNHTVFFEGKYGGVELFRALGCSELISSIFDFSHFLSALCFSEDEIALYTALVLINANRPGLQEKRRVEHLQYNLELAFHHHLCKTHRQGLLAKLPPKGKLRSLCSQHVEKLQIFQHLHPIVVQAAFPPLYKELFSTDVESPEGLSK
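Luciferase reporter read in Schneider cells carrying Gal4-RORγ (mouse) and UAS-Photinus luciferase; cells given compound 1 h before 700 uM copper sulfate induction, then incubated 20 h at ambient temperature.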
ATXN viability: Viability Counterscreen for Primary qHTS for Inhibitors of ATXN expression | S2 cells (HEK-293 line with an ATXN2-luciferase reporter) viability, CellTiter-Fluor protease fluorescence, 24 h | Potency, µM (series often up to 56.7 µM), most hits filed as cytotoxic | hit rate 0.49% among 400,000 | AID 651635, 2014; note: nearly all actives have a fitted effect of over 40% in size
ATXN2 expr inh: Primary qHTS for Inhibitors of ATXN expression | hit rate 0.72% among 360,000 | HEK-293 ATXN2-luciferase reporter, luminescence, 24 h | Potency, µM (top dose mostly 57 µM), inactives show at the highest dose activity change, negative = inhibition, usual class: inhibitors; note: % is set by controls: 0 for no effect and ±100 for the full control effect; nearly all actives have a fitted effect of over 55% in size
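ATXN2-luciferase reporter cells (luciferase flanked by upstream and downstream ATXN2 gene portions) were treated 24 h at 37 °C with compounds at up to 57 uM. SteadyGlo luminescence gave expression; GF-AFC fluorescence gave viability.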
Active calls of the source: *. Calls come from the whole dose curve; as a rule, active = well fitted curve in the direction sought with a large enough effect; inconclusive = small, poorly fitted or top-dose-only effect, or another doubt; inactive = no such curve, though single readings can be large; an effect the other way counts as inactive or inconclusive. Potency is the fitted concentration of half-maximal effect.

Results for CC1CCC(C(C)C)C(OC(=O)c2ccccc2O)C1 (stereo not drawn) ?
VP16 counter: -13%; RORgamma inh: 0%

What do the screens show for `FC(F)(F)c1ccccc1C1C2=C(Nc3ncnn31)c1ccccc1CCC2` (stereo not drawn)?
VP16 counter: 4.5µM*; RORgamma inh: -151%

What do the screens show for `CC(C)C[C@H]1CN([C@@H](Cc2ccccc2)CN2CCC[C@H]2CN2C(=O)C(=O)NC[C@@H]2Cc2ccc(O)cc2)C(=O)C(=O)N1CCc1ccccc1`?
ATXN viability: inconclusive; ATXN2 expr inh: -11%

How did Cc1ccc(Cn2ncc(Cl)c(Cl)c2=O)cc1 do in these assays?
HepG2 viability: -115%; VP16 counter: inconclusive; TGFb inhibitor: inconclusive; RORgamma inh: inconclusive; ATXN2 expr inh: inconclusive

How did COCCN(C)C(=O)c1cnn(-c2ncc3c(n2)-c2ccccc2CCC3)c1C1CC1 do in these assays?
ATXN viability: inactive

How did COc1ccc(/C(O)=C(\C#N)c2nc3ccccc3n2C)cc1OC do in these assays?
HepG2 viability: -17%; VP16 counter: 18µM*; TGFb inhibitor: -16%; RORgamma inh: 7.1µM*; ATXN viability: inactive; ATXN2 expr inh: 3%

Results for C[n+]1c2n(c3ccccc31)N=C(c1cc(C(C)(C)C)c(O)c(C(C)(C)C)c1)CS2 ?
HepG2 viability: -160%; VP16 counter: 7.9µM*; TGFb inhibitor: 6.3µM*; RORgamma inh: inconclusive; ATXN viability: 22µM*; ATXN2 expr inh: inconclusive

How did CCOC(=O)C(=O)CCCCCCl do in these assays?
ATXN viability: inactive; ATXN2 expr inh: 8%

What do the screens show for `Cc1ccc(C2=NN(C(=O)CCl)C(c3ccco3)C2)o1` (stereo not drawn)?
HepG2 viability: -80%; VP16 counter: inconclusive; TGFb inhibitor: inconclusive; RORgamma inh: 11µM*; ATXN viability: inconclusive; ATXN2 expr inh: inconclusive

How did Nc1c(N(CCC2=CCCCC2)C(=O)Cc2ccc(F)cc2)c(=O)[nH]c(=O)n1Cc1ccccc1 do in these assays?
HepG2 viability: 0%; TGFb inhibitor: inconclusive; ATXN viability: inconclusive; ATXN2 expr inh: 3%

How did O=C1c2ccccc2-c2nnc(-c3ccccc3)cc21 do in these assays?
HepG2 viability: -33%; VP16 counter: 11µM*; TGFb inhibitor: 10%; RORgamma inh: 8.9µM*; ATXN viability: inconclusive; ATXN2 expr inh: inconclusive

Results for COc1cc(OC)cc(C(=O)Nc2nnc(-c3cccnc3)o2)c1 ?
HepG2 viability: 2%; VP16 counter: 4.5µM*; TGFb inhibitor: inconclusive; RORgamma inh: 1.4µM*; ATXN viability: inactive; ATXN2 expr inh: 20%

Results for Cc1nnsc1C(=O)N/N=C/c1ccccc1 ?
HepG2 viability: -6%; VP16 counter: 4%; TGFb inhibitor: 9%; RORgamma inh: 12%; ATXN viability: inactive; ATXN2 expr inh: 1%

How did O=C1/C(=C/c2cccs2)SC(=S)N1CCC(=O)N1CCCCC1CCO (stereo not drawn) do in these assays?
HepG2 viability: -31%; VP16 counter: 11µM*; TGFb inhibitor: -28%; RORgamma inh: inconclusive; ATXN viability: inactive; ATXN2 expr inh: 48%

How did Cc1cccc2sc(NNC(=O)c3ccc4c(c3)OCCO4)nc12 do in these assays?
HepG2 viability: -30%; VP16 counter: 13µM*; TGFb inhibitor: -27%; RORgamma inh: 7.9µM*; ATXN viability: inconclusive; ATXN2 expr inh: -13%
